# In article PMC7862700, “An all-to-all approach to the identification of sequence-specific readers for epigenetic DNA modifications on cytosine”:
# Experiments:
# Test in all cases: DAPPL (digital affinity profiling via proximity ligation, sequencing); 10 mM Tris-HCl pH 7.5, 50 mM NaCl, 1 mM DTT, 4% glycerol, room temperature, 30 min; GST-TFs on glutathione beads, 16-mer random dsDNA library, 0.1% formaldehyde crosslink after washing; high values mean tight binding
# [1] = molecular target: T1, FEV (Homo sapiens, UniProt Q99581 1-238); details: protein: recombinant; tags: N-terminal GST; dsDNA, one strand shown
# T1 sequence: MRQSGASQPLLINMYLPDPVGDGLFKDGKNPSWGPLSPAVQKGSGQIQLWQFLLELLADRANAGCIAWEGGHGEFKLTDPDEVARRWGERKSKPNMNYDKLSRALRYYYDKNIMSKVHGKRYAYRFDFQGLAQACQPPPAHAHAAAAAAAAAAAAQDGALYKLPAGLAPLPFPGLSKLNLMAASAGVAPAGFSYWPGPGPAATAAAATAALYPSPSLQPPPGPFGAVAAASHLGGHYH
# How it was run: (§1)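 Human transcription factors were made in yeast as GST fusions, captured on glutathione beads and barcoded with DNA. With a tag-only sample included, the pool was incubated with 200 nmole of a random double-stranded 16-mer DNA library in Tris/NaCl/DTT/glycerol buffer at room temperature for 30 min, then crosslinked with 0.1% formaldehyde after washing, ligated by proximity, amplified and sequenced. For binding signal, each hexamer's read frequency for a factor is divided by its frequency for the tag-only sample.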
# [2] = molecular target: ETV5 (Homo sapiens, UniProt P41161 1-510); details: protein: recombinant; tags: N-terminal GST; dsDNA, one strand shown
# How it was run: as §1
# [3] = molecular target: HSF1 (Homo sapiens, UniProt Q00613 1-529); details: protein: recombinant; tags: N-terminal GST; chain copies: 3; dsDNA, one strand shown
# How it was run: as §1
# [4] = molecular target: T2, SPIC (Homo sapiens, UniProt Q8N5J4 1-248); details: protein: recombinant; tags: N-terminal GST; dsDNA, one strand shown
# T2 sequence: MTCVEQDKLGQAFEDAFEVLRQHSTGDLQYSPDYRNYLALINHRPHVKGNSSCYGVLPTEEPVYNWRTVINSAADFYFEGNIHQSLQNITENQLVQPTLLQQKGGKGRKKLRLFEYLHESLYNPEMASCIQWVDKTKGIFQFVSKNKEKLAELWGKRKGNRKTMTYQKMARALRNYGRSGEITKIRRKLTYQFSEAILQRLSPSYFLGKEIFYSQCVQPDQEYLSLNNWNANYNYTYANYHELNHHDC
# How it was run: as §1
# [5] = molecular target: ELF4 (Homo sapiens, UniProt Q99607 1-663); details: protein: recombinant; tags: N-terminal GST; dsDNA, one strand shown
# How it was run: as §1
# [6] = molecular target: T3, ELK4 (Homo sapiens, UniProt P28324-2 1-405); details: protein: recombinant; tags: N-terminal GST; dsDNA, one strand shown
# T3 sequence: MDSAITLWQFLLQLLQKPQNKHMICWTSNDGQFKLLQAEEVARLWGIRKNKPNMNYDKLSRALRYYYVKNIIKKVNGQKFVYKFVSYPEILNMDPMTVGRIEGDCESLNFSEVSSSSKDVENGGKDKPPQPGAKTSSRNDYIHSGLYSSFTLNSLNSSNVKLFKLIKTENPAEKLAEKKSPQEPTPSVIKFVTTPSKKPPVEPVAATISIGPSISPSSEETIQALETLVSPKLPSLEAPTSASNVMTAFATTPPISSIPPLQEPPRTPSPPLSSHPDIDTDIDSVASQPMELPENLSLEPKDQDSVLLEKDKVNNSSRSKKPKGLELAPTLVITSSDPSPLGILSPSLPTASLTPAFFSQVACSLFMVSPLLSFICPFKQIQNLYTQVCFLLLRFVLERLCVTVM
# How it was run: as §1
# [7] = molecular target: T4, ETV2 (Homo sapiens, UniProt O00321 1-342); details: protein: recombinant; tags: N-terminal GST; dsDNA, one strand shown
# T4 sequence: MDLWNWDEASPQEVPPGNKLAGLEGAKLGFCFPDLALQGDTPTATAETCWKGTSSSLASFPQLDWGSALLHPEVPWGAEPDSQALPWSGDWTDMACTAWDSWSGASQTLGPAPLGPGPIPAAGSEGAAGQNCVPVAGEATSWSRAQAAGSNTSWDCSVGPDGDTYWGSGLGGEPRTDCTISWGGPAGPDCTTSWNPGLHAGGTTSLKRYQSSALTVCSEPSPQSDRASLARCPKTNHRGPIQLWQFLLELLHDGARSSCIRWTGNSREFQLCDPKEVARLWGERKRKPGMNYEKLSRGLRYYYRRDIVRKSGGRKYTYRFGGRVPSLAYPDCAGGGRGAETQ
# How it was run: as §1
# [8] = molecular target: T5, ELF3 (Homo sapiens, UniProt P78545 1-371); details: protein: recombinant; tags: N-terminal GST; dsDNA, one strand shown
# T5 sequence: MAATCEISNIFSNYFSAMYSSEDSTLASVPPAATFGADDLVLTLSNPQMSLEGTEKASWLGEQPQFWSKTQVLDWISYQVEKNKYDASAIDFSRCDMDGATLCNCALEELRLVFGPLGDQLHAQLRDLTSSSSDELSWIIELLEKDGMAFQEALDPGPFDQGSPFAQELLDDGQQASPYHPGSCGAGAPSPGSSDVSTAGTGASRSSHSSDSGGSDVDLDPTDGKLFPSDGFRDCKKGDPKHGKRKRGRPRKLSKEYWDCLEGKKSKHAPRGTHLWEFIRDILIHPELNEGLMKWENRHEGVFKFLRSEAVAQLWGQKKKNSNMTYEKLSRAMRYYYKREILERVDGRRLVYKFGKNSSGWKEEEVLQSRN
# How it was run: as §1
# [9] = molecular target: CRX (Homo sapiens, UniProt O43186 1-299); details: protein: recombinant; tags: N-terminal GST; dsDNA, one strand shown
# How it was run: as §1
# [10] = molecular target: ETV1 (Homo sapiens, UniProt P50549 1-477); details: protein: recombinant; tags: N-terminal GST; dsDNA, one strand shown
# How it was run: as §1
# [11] = molecular target: T6, ERF (Homo sapiens, UniProt P50548 1-548); details: protein: recombinant; tags: N-terminal GST; dsDNA, one strand shown
# T6 sequence: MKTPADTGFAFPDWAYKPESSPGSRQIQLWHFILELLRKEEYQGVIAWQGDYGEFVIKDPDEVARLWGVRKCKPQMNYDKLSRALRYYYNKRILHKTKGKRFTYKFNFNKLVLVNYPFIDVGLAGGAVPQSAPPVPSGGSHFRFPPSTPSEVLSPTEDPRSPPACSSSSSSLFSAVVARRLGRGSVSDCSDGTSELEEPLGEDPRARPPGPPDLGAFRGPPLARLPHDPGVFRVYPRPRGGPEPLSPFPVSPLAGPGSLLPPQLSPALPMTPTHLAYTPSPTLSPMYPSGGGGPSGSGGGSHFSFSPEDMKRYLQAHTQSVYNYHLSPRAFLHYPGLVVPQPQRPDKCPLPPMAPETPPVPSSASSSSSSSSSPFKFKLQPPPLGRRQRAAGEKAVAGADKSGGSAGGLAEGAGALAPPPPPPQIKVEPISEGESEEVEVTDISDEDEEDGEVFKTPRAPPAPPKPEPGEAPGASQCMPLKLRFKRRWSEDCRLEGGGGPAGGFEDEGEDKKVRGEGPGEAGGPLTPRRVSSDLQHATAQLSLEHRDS
# How it was run: as §1
# [12] = molecular target: T7, ETV3L (Homo sapiens, UniProt Q6ZN32 1-361); details: protein: recombinant; tags: N-terminal GST; dsDNA, one strand shown
# T7 sequence: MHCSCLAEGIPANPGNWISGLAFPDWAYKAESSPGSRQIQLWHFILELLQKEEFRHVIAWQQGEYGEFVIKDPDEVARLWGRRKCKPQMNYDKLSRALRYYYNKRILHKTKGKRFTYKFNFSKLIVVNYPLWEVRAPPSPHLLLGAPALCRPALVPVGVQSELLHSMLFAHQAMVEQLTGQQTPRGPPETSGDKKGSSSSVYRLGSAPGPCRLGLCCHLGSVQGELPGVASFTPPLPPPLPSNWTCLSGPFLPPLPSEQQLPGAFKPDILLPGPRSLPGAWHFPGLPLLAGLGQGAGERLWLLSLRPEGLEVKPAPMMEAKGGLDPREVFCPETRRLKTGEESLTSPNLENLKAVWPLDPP
# How it was run: as §1
# [13] = molecular target: T8, ETS2 (Homo sapiens, UniProt P15036 1-469); details: protein: recombinant; tags: N-terminal GST; dsDNA, one strand shown
# T8 sequence: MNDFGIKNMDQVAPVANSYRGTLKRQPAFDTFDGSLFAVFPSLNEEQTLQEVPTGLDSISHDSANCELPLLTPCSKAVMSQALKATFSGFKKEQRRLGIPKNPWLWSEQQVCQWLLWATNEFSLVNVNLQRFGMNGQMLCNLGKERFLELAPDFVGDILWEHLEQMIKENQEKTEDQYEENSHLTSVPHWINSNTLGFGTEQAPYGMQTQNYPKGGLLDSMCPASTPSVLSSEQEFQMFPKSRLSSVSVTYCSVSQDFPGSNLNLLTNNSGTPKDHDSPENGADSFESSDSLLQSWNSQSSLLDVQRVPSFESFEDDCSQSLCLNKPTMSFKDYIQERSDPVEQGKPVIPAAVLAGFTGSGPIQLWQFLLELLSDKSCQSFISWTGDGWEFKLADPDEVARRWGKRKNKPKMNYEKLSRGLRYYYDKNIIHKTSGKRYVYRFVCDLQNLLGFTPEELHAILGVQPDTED
# How it was run: as §1
# [14] = molecular target: T9, SPDEF (Homo sapiens, UniProt O95238 1-335); details: protein: recombinant; tags: N-terminal GST; dsDNA, one strand shown
# T9 sequence: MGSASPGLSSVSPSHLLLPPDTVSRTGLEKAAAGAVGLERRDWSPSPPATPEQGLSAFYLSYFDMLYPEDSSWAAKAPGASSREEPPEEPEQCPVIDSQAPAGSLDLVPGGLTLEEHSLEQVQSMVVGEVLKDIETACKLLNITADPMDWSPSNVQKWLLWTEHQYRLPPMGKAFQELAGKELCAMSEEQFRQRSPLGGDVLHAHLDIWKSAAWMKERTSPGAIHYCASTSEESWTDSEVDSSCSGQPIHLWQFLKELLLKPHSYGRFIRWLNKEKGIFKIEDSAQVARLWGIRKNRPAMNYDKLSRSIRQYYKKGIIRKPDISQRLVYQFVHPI
# How it was run: as §1
# [15] = molecular target: T10, ETV7 (Homo sapiens, UniProt Q9Y603 1-341); details: protein: recombinant; tags: N-terminal GST; dsDNA, one strand shown
# T10 sequence: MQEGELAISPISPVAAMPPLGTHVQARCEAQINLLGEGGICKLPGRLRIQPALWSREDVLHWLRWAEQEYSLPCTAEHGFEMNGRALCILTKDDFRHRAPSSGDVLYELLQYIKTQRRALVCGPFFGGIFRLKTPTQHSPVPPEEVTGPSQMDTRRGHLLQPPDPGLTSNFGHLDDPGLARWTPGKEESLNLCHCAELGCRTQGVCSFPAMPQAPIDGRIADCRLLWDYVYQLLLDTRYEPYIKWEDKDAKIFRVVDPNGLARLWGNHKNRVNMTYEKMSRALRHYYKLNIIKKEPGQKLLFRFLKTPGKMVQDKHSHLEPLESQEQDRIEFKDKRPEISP
# How it was run: as §1
# [16] = molecular target: T11, ELF5 (Homo sapiens, UniProt Q9UKW6-2 1-255); details: protein: recombinant; tags: N-terminal GST; dsDNA, one strand shown
# T11 sequence: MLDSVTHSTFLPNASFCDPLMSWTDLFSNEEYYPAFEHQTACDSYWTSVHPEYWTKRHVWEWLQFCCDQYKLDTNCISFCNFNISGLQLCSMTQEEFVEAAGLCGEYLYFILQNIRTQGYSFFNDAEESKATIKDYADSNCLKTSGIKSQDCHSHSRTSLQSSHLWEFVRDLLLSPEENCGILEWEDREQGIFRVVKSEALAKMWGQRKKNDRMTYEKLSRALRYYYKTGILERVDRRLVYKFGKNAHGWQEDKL
# How it was run: as §1
# [17] = molecular target: T12, ETV3 (Homo sapiens, UniProt P41162-2 1-143); details: protein: recombinant; tags: N-terminal GST; dsDNA, one strand shown
# T12 sequence: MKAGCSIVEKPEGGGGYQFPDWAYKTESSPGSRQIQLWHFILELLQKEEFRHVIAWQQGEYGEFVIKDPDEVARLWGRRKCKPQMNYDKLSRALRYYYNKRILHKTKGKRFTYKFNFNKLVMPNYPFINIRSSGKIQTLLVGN
# How it was run: as §1
# [18] = molecular target: ETV6 (Homo sapiens, UniProt P41212 1-452); details: protein: recombinant; tags: N-terminal GST; dsDNA, one strand shown
# How it was run: as §1
# ETV1, sequence (P50549 whole entry): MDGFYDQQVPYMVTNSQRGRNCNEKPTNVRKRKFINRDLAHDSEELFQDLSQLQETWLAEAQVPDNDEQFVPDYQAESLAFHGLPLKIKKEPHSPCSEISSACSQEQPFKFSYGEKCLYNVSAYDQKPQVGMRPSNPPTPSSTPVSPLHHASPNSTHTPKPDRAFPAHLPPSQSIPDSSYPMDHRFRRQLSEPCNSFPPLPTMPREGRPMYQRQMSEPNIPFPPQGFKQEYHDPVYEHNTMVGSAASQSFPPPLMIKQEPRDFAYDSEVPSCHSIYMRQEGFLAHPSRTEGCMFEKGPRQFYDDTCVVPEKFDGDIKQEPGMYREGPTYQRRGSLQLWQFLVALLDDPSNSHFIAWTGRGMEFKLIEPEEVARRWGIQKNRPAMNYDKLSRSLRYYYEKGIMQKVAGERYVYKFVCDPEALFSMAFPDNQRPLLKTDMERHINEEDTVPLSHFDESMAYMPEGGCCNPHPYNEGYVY
# ETV6, sequence (P41212 whole entry): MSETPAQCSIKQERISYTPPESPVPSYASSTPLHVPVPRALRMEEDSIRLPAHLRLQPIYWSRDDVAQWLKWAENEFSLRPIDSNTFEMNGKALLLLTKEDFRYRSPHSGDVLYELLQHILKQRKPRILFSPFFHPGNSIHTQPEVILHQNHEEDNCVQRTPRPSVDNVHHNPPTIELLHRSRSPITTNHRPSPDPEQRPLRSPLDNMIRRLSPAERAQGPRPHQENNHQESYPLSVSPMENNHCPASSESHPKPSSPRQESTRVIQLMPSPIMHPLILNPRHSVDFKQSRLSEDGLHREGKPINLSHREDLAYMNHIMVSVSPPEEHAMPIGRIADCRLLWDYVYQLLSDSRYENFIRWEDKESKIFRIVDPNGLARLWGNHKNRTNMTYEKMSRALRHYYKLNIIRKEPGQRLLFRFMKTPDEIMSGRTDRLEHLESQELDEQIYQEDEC
# CRX, sequence (O43186 whole entry): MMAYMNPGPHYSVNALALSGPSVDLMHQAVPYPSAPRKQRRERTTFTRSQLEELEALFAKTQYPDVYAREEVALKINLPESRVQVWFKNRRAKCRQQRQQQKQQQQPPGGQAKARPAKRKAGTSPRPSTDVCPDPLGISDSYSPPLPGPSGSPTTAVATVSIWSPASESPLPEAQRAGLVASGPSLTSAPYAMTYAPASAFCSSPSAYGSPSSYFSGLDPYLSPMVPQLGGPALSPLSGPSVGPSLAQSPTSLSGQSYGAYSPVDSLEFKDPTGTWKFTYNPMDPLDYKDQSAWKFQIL
# ETV5, sequence (P41161 whole entry): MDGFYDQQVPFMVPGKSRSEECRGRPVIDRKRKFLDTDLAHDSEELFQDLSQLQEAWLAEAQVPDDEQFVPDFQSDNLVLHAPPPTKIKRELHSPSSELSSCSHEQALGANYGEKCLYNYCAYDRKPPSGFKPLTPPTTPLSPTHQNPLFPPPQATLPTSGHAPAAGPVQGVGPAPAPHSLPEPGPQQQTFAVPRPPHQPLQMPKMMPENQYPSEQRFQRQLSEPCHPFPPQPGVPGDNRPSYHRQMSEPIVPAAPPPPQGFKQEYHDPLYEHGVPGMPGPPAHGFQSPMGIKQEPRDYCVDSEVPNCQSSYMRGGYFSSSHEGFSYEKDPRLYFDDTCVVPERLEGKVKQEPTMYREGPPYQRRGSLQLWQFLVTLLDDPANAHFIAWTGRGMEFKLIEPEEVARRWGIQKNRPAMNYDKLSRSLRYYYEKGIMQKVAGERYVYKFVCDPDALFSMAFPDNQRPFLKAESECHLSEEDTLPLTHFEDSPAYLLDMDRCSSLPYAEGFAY
# HSF1, sequence (Q00613 whole entry): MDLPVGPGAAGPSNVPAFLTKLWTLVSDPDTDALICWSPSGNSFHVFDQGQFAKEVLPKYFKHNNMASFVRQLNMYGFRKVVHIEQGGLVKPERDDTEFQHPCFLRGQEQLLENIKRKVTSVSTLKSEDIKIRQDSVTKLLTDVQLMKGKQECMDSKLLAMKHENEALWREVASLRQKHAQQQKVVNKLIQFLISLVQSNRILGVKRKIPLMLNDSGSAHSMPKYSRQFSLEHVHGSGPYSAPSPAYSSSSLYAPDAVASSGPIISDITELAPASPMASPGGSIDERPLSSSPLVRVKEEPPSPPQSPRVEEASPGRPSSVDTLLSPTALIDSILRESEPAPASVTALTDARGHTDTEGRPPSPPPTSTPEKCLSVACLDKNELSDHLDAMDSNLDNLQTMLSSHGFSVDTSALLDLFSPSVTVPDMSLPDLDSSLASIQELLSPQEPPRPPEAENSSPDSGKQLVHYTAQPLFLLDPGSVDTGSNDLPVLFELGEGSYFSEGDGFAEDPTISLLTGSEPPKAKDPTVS
# ELF4, sequence (Q99607 whole entry): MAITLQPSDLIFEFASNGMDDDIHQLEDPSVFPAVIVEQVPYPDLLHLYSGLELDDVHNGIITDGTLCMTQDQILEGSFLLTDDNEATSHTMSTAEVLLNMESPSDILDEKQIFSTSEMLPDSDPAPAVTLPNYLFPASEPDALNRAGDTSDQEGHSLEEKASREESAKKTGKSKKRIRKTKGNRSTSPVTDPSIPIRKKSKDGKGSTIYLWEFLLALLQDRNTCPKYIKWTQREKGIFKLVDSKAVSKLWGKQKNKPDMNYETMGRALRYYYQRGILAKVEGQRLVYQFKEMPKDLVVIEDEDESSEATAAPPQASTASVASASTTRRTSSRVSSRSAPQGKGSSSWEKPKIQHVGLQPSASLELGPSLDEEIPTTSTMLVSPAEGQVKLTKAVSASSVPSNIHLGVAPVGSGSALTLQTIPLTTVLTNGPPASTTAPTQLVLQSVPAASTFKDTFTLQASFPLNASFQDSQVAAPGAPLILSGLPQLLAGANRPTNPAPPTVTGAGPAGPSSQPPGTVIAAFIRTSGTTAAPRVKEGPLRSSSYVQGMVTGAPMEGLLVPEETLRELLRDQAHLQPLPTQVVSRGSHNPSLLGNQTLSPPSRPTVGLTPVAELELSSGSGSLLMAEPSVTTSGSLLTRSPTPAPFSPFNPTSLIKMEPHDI
sequence,measurement,setting,value
ATGAAA,binding signal,[1],"1.13 fold enrichment (6-mer frequency, TF over GST control)"
same,binding signal,[2],"1.12 fold enrichment (6-mer frequency, TF over GST control)"
same,binding signal,[3],"1.16 fold enrichment (6-mer frequency, TF over GST control)"
same,binding signal,[4],"1.24 fold enrichment (6-mer frequency, TF over GST control)"
same,binding signal,[5],"1.2 fold enrichment (6-mer frequency, TF over GST control)"
same,binding signal,[6],"1.21 fold enrichment (6-mer frequency, TF over GST control)"
same,binding signal,[7],"1.15 fold enrichment (6-mer frequency, TF over GST control)"
same,binding signal,[8],"1.19 fold enrichment (6-mer frequency, TF over GST control)"
same,binding signal,[9],"1.08 fold enrichment (6-mer frequency, TF over GST control)"
same,binding signal,[10],"1.2 fold enrichment (6-mer frequency, TF over GST control)"
same,binding signal,[11],"1.21 fold enrichment (6-mer frequency, TF over GST control)"
same,binding signal,[12],"1.16 fold enrichment (6-mer frequency, TF over GST control)"
same,binding signal,[13],"1.15 fold enrichment (6-mer frequency, TF over GST control)"
same,binding signal,[14],"1.06 fold enrichment (6-mer frequency, TF over GST control)"
same,binding signal,[15],"1.07 fold enrichment (6-mer frequency, TF over GST control)"
same,binding signal,[16],"1.13 fold enrichment (6-mer frequency, TF over GST control)"
same,binding signal,[17],"1.1 fold enrichment (6-mer frequency, TF over GST control)"
same,binding signal,[18],"1.1 fold enrichment (6-mer frequency, TF over GST control)"
